Test results taken from paper PMC11062922 (Nature Chemical Biology, 2023).
Like-named read-outs stand apart in the source and are kept apart here.

Legend:
PRKAA2 = conditions: read-out: apparent Kd, n = 1
PRKD2 = conditions: read-out: apparent Kd, n = 1

Substance: Lestaurtinib
- potency estimated from few doses (PRKAA2; compound concentrations:100 nM and 1000 nM (sheet 'Lestaurtinib' of Supplementary Table 1),run:Lestaurtinib_02496_R2,Plate:MR013): 598 nM
- potency estimated from few doses (PRKAA2; compound concentrations:100 nM and 1000 nM (sheet 'Lestaurtinib' of Supplementary Table 1),run:Lestaurtinib_02496_R3,Plate:MR013): 785 nM
- potency estimated from few doses (PRKAA2; compound concentrations:100 nM and 1000 nM (sheet 'Lestaurtinib' of Supplementary Table 1),run:Lestaurtinib_02572_R1,Plate:MR015): 617 nM
- potency estimated from few doses (PRKAA2; compound concentrations:100 nM and 1000 nM (sheet 'Lestaurtinib' of Supplementary Table 1),run:Lestaurtinib_02572_R2,Plate:MR015): 1330 nM
- potency estimated from few doses (PRKAA2; compound concentrations:100 nM and 1000 nM (sheet 'Lestaurtinib' of Supplementary Table 1),run:Lestaurtinib_02572_R3,Plate:MR015): 1400 nM
- potency estimated from few doses (PRKAA2; compound concentrations:100 nM and 1000 nM (sheet 'Lestaurtinib' of Supplementary Table 1),run:Lestaurtinib_02577_R2,Plate:MR016): 1210 nM
- potency estimated from few doses (PRKAA2; compound concentrations:100 nM and 1000 nM (sheet 'Lestaurtinib' of Supplementary Table 1),run:Lestaurtinib_02577_R3,Plate:MR016): 924 nM
- potency estimated from few doses (PRKAA2; compound concentrations:100 nM and 1000 nM (sheet 'Lestaurtinib' of Supplementary Table 1),run:Lestaurtinib_02584_R1,Plate:MR017): 1410 nM
- potency estimated from few doses (PRKAA2; compound concentrations:100 nM and 1000 nM (sheet 'Lestaurtinib' of Supplementary Table 1),run:Lestaurtinib_02584_R3,Plate:MR017): 1530 nM
- potency estimated from few doses (PRKAA2; compound concentrations:100 nM and 1000 nM (sheet 'Lestaurtinib' of Supplementary Table 1),run:Lestaurtinib_02601_R1,Plate:MR018): 805 nM
- potency estimated from few doses (PRKAA2; compound concentrations:100 nM and 1000 nM (sheet 'Lestaurtinib' of Supplementary Table 1),run:Lestaurtinib_02601_R2,Plate:MR018): 710 nM
- potency estimated from few doses (PRKAA2; compound concentrations:100 nM and 1000 nM (sheet 'Lestaurtinib' of Supplementary Table 1),run:Lestaurtinib_02606_R2,Plate:MR019): 749 nM
- potency estimated from few doses (PRKAA2; compound concentrations:100 nM and 1000 nM (sheet 'Lestaurtinib' of Supplementary Table 1),run:Lestaurtinib_02606_R3,Plate:MR019): 736 nM
- potency estimated from few doses (PRKAA2; compound concentrations:100 nM and 1000 nM (sheet 'Lestaurtinib' of Supplementary Table 1),run:Lestaurtinib_02624_R1,Plate:MR020): 849 nM
- potency estimated from few doses (PRKAA2; compound concentrations:100 nM and 1000 nM (sheet 'Lestaurtinib' of Supplementary Table 1),run:Lestaurtinib_02624_R2,Plate:MR020): 711 nM
- potency estimated from few doses (PRKAA2; compound concentrations:100 nM and 1000 nM (sheet 'Lestaurtinib' of Supplementary Table 1),run:Lestaurtinib_02624_R3,Plate:MR020): 877 nM
- potency estimated from few doses (PRKAA2; compound concentrations:100 nM and 1000 nM (sheet 'Lestaurtinib' of Supplementary Table 1),run:Lestaurtinib_02724_R2,Plate:MR021): 803 nM
- potency estimated from few doses (PRKAA2; compound concentrations:100 nM and 1000 nM (sheet 'Lestaurtinib' of Supplementary Table 1),run:Lestaurtinib_02724_R3,Plate:MR021): 946 nM
- potency estimated from few doses (PRKAA2; compound concentrations:100 nM and 1000 nM (sheet 'Lestaurtinib' of Supplementary Table 1),run:Lestaurtinib_02748_R1,Plate:MR024): 752 nM
- potency estimated from few doses (PRKAA2; compound concentrations:100 nM and 1000 nM (sheet 'Lestaurtinib' of Supplementary Table 1),run:Lestaurtinib_02748_R3,Plate:MR024): 559 nM
- potency estimated from few doses (PRKAA2; compound concentrations:100 nM and 1000 nM (sheet 'Lestaurtinib' of Supplementary Table 1),run:Lestaurtinib_02752_R2,Plate:MR025): 851 nM
- potency estimated from few doses (PRKAA2; compound concentrations:100 nM and 1000 nM (sheet 'Lestaurtinib' of Supplementary Table 1),run:Lestaurtinib_02752_R3,Plate:MR025): 786 nM
- potency estimated from few doses (PRKAA2; compound concentrations:100 nM and 1000 nM (sheet 'Lestaurtinib' of Supplementary Table 1),run:Lestaurtinib_02765_R1,Plate:MR026): 911 nM
- potency estimated from few doses (PRKAA2; compound concentrations:100 nM and 1000 nM (sheet 'Lestaurtinib' of Supplementary Table 1),run:Lestaurtinib_02765_R2,Plate:MR026): 741 nM
- potency estimated from few doses (PRKAA2; compound concentrations:100 nM and 1000 nM (sheet 'Lestaurtinib' of Supplementary Table 1),run:Lestaurtinib_02766_R1,Plate:MR027): 782 nM
- potency estimated from few doses (PRKAA2; compound concentrations:100 nM and 1000 nM (sheet 'Lestaurtinib' of Supplementary Table 1),run:Lestaurtinib_02766_R2,Plate:MR027): 96.4 nM
- potency estimated from few doses (PRKAA2; compound concentrations:100 nM and 1000 nM (sheet 'Lestaurtinib' of Supplementary Table 1),run:Lestaurtinib_02766_R3,Plate:MR027): 669 nM
- potency estimated from few doses (PRKAA2; compound concentrations:100 nM and 1000 nM (sheet 'Lestaurtinib' of Supplementary Table 1),run:Lestaurtinib_02768_R3,Plate:MR028): 518 nM
- potency estimated from few doses (PRKAA2; compound concentrations:100 nM and 1000 nM (sheet 'Lestaurtinib' of Supplementary Table 1),run:Lestaurtinib_02795_R2,Plate:MR022): 783 nM
- potency estimated from few doses (PRKAA2; compound concentrations:100 nM and 1000 nM (sheet 'Lestaurtinib' of Supplementary Table 1),run:Lestaurtinib_02795_R3,Plate:MR022): 860 nM
- potency estimated from few doses (PRKAA2; compound concentrations:100 nM and 1000 nM (sheet 'Lestaurtinib' of Supplementary Table 1),run:Lestaurtinib_02802_R1,Plate:MR029): 713 nM
- potency estimated from few doses (PRKAA2; compound concentrations:100 nM and 1000 nM (sheet 'Lestaurtinib' of Supplementary Table 1),run:Lestaurtinib_02802_R2,Plate:MR029): 472 nM
- potency estimated from few doses (PRKAA2; compound concentrations:100 nM and 1000 nM (sheet 'Lestaurtinib' of Supplementary Table 1),run:Lestaurtinib_02802_R3,Plate:MR029): 74.9 nM
- potency estimated from few doses (PRKAA2; compound concentrations:100 nM and 1000 nM (sheet 'Lestaurtinib' of Supplementary Table 1),run:Lestaurtinib_02896_R2,Plate:MR030): 1800 nM
- potency estimated from few doses (PRKAA2; compound concentrations:100 nM and 1000 nM (sheet 'Lestaurtinib' of Supplementary Table 1),run:Lestaurtinib_02896_R3,Plate:MR030): 761 nM
- potency estimated from few doses (PRKAA2; compound concentrations:100 nM and 1000 nM (sheet 'Lestaurtinib' of Supplementary Table 1),run:Lestaurtinib_03172_R1,Plate:MR031): 796 nM
- potency estimated from few doses (PRKAA2; compound concentrations:100 nM and 1000 nM (sheet 'Lestaurtinib' of Supplementary Table 1),run:Lestaurtinib_03172_R2,Plate:MR031): 564 nM
- potency estimated from few doses (PRKAA2; compound concentrations:100 nM and 1000 nM (sheet 'Lestaurtinib' of Supplementary Table 1),run:Lestaurtinib_03172_R3,Plate:MR031): 696 nM
- potency estimated from few doses (PRKAA2; compound concentrations:100 nM and 1000 nM (sheet 'Lestaurtinib' of Supplementary Table 1),run:Lestaurtinib_03252_R1,Plate:MR032): 1210 nM
- potency estimated from few doses (PRKAA2; compound concentrations:100 nM and 1000 nM (sheet 'Lestaurtinib' of Supplementary Table 1),run:Lestaurtinib_03252_R2,Plate:MR032): 26.1 nM
- potency estimated from few doses (PRKD2; compound concentrations:100 nM and 1000 nM (sheet 'Lestaurtinib' of Supplementary Table 1),run:Lestaurtinib_02339_R1,Plate:MR001): 41.6 nM
- potency estimated from few doses (PRKD2; compound concentrations:100 nM and 1000 nM (sheet 'Lestaurtinib' of Supplementary Table 1),run:Lestaurtinib_02339_R3,Plate:MR001): 39.3 nM
